The results in this text go back to ChEMBL document CHEMBL1961873, “Compounds: GSK PKIS; Assays: Nanosyn kinase panel” (2012).

In general, inhibition refers to the drop in the measured response relative to a control, in per cent.

Experiment [1] addresses Sphingosine kinase 1 (Homo sapiens) (UniProt Q9NYA1). To be noted: at 1 µM.
Experiment [2] deals with T1, Sphingosine kinase 2 (Homo sapiens) (UniProt Q9NRA0).
T1 sequence (whole entry): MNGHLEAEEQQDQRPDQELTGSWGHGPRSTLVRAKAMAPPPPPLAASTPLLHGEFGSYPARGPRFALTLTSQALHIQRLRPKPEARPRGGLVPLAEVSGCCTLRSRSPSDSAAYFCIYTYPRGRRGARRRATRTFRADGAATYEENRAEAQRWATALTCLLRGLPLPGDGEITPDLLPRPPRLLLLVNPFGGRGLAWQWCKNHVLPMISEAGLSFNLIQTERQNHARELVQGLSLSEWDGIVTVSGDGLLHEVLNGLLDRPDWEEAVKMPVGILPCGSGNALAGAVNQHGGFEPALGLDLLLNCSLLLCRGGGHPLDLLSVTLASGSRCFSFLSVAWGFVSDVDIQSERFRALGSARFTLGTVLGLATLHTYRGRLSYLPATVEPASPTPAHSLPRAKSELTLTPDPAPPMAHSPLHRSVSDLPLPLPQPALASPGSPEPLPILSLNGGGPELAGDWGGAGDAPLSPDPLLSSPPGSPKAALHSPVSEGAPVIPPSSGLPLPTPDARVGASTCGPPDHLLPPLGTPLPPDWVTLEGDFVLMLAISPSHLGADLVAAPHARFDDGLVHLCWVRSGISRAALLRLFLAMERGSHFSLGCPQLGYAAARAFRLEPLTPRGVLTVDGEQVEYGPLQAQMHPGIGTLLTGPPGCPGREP
The following applies: at 0.1 µM.

The target of experiment [3] is T1, Sphingosine kinase 2 (Homo sapiens). To be noted: at 1 µM.
For experiment [4], the target named is Casein kinase II subunit alpha (Homo sapiens) (UniProt P68400). The following applies: at 0.1 µM.
Casein kinase II subunit alpha (Homo sapiens), sequence (P68400 whole entry, looked up): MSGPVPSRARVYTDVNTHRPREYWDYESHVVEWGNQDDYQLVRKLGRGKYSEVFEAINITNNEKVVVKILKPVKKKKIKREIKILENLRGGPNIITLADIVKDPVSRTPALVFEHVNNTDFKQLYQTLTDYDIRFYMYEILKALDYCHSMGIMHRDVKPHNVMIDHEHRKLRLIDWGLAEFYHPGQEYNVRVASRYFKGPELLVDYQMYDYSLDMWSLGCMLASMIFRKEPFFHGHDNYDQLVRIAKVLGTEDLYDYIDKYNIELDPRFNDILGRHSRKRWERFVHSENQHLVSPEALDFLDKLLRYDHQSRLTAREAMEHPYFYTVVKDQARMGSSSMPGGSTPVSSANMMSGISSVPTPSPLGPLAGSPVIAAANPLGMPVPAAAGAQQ
For experiment [5] the target is unchanged. To be noted: at 1 µM.
The target of experiment [6] is T2, Inhibitor of nuclear factor kappa-B kinase subunit alpha (Homo sapiens) (UniProt O15111).
T2 sequence (whole entry): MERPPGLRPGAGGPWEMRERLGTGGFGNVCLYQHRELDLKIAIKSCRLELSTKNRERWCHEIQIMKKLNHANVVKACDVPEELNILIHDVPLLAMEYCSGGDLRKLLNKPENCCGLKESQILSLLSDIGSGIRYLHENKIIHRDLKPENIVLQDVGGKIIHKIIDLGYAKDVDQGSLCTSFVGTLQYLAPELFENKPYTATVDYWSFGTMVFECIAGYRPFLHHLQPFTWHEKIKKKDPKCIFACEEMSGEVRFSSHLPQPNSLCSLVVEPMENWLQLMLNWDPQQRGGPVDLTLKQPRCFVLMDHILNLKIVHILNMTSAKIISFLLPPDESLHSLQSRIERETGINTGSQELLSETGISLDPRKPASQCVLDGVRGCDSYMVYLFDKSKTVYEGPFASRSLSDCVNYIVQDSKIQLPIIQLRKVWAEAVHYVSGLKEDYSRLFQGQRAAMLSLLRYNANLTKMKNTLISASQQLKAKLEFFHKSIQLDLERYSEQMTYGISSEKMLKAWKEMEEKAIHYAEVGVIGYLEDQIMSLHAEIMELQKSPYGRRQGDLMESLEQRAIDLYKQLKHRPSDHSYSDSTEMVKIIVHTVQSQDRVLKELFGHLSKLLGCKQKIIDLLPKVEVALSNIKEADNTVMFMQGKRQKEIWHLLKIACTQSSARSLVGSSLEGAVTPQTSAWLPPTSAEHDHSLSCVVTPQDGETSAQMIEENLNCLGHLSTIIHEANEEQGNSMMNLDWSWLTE
The following applies: at 0.1 µM.

In experiment [7] the target is T2, Inhibitor of nuclear factor kappa-B kinase subunit alpha (Homo sapiens). To be noted: at 1 µM.
The target of experiment [8] is T3, Inhibitor of nuclear factor kappa-B kinase subunit beta (Homo sapiens) (UniProt O14920).
T3 sequence (whole entry): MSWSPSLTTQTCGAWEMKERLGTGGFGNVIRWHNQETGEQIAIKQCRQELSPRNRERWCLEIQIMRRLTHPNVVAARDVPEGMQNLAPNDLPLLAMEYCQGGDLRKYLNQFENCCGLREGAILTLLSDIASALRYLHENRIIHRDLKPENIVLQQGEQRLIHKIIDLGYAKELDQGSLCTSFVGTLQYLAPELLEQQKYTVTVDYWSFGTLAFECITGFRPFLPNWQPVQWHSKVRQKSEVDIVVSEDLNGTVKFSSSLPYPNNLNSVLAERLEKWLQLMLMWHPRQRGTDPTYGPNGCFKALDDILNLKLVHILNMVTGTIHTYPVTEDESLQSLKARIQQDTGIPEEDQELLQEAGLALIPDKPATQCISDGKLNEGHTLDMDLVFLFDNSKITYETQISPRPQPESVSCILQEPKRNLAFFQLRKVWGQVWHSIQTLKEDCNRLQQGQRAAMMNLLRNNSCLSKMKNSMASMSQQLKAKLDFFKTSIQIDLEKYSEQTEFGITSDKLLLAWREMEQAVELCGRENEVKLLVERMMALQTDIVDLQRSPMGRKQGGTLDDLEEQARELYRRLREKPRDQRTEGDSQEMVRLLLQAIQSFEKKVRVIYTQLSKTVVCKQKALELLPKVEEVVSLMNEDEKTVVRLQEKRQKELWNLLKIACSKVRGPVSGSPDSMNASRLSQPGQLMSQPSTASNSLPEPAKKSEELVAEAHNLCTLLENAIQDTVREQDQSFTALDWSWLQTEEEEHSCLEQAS
The following applies: at 0.1 µM.

For experiment [9], the target named is T3, Inhibitor of nuclear factor kappa-B kinase subunit beta (Homo sapiens). The following applies: at 1 µM.
The target of experiment [10] is T4, Inhibitor of nuclear factor kappa-B kinase subunit epsilon (Homo sapiens) (UniProt Q14164).
T4 sequence (whole entry): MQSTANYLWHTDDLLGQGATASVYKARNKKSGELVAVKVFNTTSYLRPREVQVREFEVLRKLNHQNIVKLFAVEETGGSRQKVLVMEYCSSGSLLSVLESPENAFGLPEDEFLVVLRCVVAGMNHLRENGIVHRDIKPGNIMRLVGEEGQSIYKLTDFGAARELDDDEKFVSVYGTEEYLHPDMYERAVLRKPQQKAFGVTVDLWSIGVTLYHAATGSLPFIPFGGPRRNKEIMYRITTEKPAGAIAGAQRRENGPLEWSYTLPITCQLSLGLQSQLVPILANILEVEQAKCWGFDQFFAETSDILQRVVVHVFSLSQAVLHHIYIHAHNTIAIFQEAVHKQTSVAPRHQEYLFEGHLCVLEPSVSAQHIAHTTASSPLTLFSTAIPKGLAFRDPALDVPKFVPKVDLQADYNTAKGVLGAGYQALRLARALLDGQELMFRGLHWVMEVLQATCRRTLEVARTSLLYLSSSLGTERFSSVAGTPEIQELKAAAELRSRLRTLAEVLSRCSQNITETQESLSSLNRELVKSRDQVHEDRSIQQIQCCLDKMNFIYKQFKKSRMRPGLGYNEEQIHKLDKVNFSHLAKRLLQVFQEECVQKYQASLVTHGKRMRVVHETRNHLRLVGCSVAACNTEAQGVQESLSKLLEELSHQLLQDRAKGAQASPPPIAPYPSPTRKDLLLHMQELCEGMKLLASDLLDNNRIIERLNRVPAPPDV
To be noted: at 0.1 µM.

The target of experiment [11] is T4, Inhibitor of nuclear factor kappa-B kinase subunit epsilon (Homo sapiens). The following applies: at 1 µM.
The target of experiment [12] is T5, Serine/threonine-protein kinase Nek1 (Homo sapiens) (UniProt Q96PY6).
T5 sequence (whole entry): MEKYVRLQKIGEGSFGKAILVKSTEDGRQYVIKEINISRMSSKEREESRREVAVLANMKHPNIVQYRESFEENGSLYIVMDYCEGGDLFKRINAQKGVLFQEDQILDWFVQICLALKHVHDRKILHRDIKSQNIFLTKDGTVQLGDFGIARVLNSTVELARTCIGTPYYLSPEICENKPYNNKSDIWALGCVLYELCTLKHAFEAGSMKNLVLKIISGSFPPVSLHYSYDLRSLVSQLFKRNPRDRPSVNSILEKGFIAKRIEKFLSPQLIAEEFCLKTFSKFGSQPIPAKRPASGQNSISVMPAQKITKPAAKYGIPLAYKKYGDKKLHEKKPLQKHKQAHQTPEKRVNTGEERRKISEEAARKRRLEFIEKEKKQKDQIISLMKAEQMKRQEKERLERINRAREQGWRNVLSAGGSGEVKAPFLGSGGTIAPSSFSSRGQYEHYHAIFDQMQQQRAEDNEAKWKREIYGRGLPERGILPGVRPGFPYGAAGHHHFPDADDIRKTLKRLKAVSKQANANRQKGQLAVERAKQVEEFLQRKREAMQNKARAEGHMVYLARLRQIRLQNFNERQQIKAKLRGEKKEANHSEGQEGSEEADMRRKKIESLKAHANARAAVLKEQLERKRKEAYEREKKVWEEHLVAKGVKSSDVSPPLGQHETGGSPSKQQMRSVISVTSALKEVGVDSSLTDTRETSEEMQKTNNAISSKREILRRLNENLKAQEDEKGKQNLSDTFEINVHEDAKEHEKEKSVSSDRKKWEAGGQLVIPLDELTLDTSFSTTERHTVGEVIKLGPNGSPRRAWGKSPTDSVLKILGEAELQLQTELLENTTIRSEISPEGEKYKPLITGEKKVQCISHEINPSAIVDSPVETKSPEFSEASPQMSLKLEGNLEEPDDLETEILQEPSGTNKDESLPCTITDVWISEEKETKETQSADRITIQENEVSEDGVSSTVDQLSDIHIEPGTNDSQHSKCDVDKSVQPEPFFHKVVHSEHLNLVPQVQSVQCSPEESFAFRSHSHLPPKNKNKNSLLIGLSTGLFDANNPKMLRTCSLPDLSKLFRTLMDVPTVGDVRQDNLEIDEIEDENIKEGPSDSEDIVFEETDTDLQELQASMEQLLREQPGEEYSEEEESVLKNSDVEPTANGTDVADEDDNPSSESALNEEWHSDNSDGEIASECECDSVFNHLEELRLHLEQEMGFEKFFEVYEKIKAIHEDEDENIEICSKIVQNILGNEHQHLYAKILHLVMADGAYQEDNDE
The following applies: at 0.1 µM.

The target in experiment [13] is T5, Serine/threonine-protein kinase Nek1 (Homo sapiens). The following applies: at 1 µM.
The target in experiment [14] is T6, Serine/threonine-protein kinase Nek2 (Homo sapiens) (UniProt P51955).
T6 sequence (whole entry): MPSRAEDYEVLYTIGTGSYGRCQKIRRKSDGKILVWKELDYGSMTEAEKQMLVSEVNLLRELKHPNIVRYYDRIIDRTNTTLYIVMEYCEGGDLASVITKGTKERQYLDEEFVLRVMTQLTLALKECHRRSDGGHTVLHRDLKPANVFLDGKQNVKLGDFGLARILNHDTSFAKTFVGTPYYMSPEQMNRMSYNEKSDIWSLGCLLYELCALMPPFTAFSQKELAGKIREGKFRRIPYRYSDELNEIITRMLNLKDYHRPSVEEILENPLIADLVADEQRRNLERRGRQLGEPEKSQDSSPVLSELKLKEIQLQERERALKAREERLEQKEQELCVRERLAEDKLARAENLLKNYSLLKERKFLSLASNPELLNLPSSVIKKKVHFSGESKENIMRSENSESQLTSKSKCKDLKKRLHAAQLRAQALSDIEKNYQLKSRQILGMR
The following applies: at 0.1 µM.

Experiment [15] addresses T6, Serine/threonine-protein kinase Nek2 (Homo sapiens). The following applies: at 1 µM.
Experiment [16] concerns the target Serine/threonine-protein kinase Nek6 (Homo sapiens) (UniProt Q9HC98). The following applies: at 0.1 µM.
Experiment [17] has the same target. The following applies: at 1 µM.
Experiment [18] concerns the target Serine/threonine-protein kinase Nek7 (Homo sapiens) (UniProt Q8TDX7). To be noted: at 0.1 µM.
For experiment [19] the target is unchanged. To be noted: at 1 µM.
Experiment [20] has as its target T7, Serine/threonine-protein kinase Nek9 (Homo sapiens) (UniProt Q8TD19).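 Also: reported value is the mean percent inhibition of NEK9.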
T7 sequence (whole entry): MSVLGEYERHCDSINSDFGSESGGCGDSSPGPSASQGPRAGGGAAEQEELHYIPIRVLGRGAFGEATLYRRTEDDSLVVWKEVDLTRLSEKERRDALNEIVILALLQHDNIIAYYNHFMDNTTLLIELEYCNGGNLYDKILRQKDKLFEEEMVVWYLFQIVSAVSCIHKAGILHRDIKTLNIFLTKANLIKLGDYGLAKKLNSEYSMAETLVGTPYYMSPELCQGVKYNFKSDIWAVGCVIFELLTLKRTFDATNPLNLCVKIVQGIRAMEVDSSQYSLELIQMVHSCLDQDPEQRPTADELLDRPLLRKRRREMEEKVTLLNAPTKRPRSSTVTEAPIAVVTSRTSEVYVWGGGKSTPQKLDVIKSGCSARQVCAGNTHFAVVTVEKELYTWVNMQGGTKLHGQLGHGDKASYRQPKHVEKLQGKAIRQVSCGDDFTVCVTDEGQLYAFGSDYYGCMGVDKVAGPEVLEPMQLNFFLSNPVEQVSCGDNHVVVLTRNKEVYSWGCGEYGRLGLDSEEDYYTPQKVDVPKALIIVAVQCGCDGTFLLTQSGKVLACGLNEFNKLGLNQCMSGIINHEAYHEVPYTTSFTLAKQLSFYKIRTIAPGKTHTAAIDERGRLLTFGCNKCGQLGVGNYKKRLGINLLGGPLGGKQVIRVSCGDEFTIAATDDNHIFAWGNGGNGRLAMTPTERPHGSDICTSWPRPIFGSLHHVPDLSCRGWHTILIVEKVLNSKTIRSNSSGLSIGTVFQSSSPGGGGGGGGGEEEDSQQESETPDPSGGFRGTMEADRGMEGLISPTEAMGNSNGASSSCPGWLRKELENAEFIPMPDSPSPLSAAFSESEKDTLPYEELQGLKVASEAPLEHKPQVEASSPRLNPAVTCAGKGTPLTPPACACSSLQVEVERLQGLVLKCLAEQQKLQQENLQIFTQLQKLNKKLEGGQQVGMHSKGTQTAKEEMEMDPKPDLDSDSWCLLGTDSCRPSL
The following applies: at 0.1 µM.

Serine/threonine-protein kinase Nek7 (Homo sapiens), sequence (Q8TDX7 whole entry, looked up): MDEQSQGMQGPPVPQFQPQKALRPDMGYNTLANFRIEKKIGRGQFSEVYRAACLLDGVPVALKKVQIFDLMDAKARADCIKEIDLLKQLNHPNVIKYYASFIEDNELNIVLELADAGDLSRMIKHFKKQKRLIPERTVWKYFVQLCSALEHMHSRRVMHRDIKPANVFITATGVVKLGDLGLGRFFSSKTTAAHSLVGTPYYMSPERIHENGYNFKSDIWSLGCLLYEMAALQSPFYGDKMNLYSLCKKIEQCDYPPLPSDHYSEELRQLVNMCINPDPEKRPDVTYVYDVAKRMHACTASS
Serine/threonine-protein kinase Nek6 (Homo sapiens), sequence (Q9HC98 whole entry): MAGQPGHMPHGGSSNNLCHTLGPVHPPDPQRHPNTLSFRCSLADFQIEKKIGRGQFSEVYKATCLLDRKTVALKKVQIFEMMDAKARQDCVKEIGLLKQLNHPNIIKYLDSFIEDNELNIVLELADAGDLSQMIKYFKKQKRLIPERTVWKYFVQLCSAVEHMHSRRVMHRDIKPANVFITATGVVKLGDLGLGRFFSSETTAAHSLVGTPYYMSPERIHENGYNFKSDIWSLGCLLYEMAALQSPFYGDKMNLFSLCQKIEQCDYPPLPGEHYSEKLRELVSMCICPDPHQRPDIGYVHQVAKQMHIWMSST
Sphingosine kinase 1 (Homo sapiens), sequence (Q9NYA1 whole entry): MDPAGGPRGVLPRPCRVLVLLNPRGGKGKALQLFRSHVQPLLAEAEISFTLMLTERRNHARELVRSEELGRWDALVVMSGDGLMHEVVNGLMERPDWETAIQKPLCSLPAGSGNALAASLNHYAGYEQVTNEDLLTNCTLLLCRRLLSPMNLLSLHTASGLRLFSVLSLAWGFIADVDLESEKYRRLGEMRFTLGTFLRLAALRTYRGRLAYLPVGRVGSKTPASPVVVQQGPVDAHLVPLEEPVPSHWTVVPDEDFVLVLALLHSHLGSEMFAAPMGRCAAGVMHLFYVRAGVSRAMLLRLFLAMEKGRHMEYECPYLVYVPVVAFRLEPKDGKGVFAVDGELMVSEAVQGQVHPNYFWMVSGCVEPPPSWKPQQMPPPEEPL

Consider `COc1ccc(CNC(=O)c2ccc(-c3cc(-c4nnc(C)o4)ccc3C)cc2)cc1`, for which the inhibition in experiment [1] is -0.2%; in experiment [2], 1.04%; in experiment [3] it was 0.14%; in experiment [4], 6.07%; in experiment [5], 16.4%; in [6] it was 2%. The inhibition was 7.25% in experiment [7]; 1.12% in experiment [8]; 4.56% in experiment [9]; 5.88% in experiment [10]; 3.56% in [11]; 3.38% in experiment [12]. The inhibition in experiment [13] is 1.51%; in experiment [14] it was 1.12%; in experiment [15], 3.44%; in [16], -0.69%; in experiment [17] it was 4.26%; in experiment [18], 1.72%. Further, the results for the inhibition in [19] and in [20] were -1.14% and 1.2%, respectively.
